Results from PubChem BioAssay AID588689 (Southern Research Specialized Biocontainment Screening …, 2011).
About 1,000 (0.29%) of roughly 340,000 compounds were called active. Rule as the data show it: inconclusive = inhibition above about 29% without an active follow-up result; inactive = below that. A selection follows. Results with a measured potency or affinity are listed apart.

Each compound was assayed against Genome polyprotein (Dengue virus type 2 (strain 16681-PDK53)) (UniProt P29991) (assay: flavivirus cap methylation enzyme inhibition – biochemical, confirmation dose response, primary screen (AID 588689)). Details: Dengue-2 NS5 methyltransferase capping enzyme assay, at 25 µM, active compounds read high.
Sequence of Genome polyprotein (Dengue virus type 2 (strain 16681-PDK53)) (P29991 whole entry, looked up): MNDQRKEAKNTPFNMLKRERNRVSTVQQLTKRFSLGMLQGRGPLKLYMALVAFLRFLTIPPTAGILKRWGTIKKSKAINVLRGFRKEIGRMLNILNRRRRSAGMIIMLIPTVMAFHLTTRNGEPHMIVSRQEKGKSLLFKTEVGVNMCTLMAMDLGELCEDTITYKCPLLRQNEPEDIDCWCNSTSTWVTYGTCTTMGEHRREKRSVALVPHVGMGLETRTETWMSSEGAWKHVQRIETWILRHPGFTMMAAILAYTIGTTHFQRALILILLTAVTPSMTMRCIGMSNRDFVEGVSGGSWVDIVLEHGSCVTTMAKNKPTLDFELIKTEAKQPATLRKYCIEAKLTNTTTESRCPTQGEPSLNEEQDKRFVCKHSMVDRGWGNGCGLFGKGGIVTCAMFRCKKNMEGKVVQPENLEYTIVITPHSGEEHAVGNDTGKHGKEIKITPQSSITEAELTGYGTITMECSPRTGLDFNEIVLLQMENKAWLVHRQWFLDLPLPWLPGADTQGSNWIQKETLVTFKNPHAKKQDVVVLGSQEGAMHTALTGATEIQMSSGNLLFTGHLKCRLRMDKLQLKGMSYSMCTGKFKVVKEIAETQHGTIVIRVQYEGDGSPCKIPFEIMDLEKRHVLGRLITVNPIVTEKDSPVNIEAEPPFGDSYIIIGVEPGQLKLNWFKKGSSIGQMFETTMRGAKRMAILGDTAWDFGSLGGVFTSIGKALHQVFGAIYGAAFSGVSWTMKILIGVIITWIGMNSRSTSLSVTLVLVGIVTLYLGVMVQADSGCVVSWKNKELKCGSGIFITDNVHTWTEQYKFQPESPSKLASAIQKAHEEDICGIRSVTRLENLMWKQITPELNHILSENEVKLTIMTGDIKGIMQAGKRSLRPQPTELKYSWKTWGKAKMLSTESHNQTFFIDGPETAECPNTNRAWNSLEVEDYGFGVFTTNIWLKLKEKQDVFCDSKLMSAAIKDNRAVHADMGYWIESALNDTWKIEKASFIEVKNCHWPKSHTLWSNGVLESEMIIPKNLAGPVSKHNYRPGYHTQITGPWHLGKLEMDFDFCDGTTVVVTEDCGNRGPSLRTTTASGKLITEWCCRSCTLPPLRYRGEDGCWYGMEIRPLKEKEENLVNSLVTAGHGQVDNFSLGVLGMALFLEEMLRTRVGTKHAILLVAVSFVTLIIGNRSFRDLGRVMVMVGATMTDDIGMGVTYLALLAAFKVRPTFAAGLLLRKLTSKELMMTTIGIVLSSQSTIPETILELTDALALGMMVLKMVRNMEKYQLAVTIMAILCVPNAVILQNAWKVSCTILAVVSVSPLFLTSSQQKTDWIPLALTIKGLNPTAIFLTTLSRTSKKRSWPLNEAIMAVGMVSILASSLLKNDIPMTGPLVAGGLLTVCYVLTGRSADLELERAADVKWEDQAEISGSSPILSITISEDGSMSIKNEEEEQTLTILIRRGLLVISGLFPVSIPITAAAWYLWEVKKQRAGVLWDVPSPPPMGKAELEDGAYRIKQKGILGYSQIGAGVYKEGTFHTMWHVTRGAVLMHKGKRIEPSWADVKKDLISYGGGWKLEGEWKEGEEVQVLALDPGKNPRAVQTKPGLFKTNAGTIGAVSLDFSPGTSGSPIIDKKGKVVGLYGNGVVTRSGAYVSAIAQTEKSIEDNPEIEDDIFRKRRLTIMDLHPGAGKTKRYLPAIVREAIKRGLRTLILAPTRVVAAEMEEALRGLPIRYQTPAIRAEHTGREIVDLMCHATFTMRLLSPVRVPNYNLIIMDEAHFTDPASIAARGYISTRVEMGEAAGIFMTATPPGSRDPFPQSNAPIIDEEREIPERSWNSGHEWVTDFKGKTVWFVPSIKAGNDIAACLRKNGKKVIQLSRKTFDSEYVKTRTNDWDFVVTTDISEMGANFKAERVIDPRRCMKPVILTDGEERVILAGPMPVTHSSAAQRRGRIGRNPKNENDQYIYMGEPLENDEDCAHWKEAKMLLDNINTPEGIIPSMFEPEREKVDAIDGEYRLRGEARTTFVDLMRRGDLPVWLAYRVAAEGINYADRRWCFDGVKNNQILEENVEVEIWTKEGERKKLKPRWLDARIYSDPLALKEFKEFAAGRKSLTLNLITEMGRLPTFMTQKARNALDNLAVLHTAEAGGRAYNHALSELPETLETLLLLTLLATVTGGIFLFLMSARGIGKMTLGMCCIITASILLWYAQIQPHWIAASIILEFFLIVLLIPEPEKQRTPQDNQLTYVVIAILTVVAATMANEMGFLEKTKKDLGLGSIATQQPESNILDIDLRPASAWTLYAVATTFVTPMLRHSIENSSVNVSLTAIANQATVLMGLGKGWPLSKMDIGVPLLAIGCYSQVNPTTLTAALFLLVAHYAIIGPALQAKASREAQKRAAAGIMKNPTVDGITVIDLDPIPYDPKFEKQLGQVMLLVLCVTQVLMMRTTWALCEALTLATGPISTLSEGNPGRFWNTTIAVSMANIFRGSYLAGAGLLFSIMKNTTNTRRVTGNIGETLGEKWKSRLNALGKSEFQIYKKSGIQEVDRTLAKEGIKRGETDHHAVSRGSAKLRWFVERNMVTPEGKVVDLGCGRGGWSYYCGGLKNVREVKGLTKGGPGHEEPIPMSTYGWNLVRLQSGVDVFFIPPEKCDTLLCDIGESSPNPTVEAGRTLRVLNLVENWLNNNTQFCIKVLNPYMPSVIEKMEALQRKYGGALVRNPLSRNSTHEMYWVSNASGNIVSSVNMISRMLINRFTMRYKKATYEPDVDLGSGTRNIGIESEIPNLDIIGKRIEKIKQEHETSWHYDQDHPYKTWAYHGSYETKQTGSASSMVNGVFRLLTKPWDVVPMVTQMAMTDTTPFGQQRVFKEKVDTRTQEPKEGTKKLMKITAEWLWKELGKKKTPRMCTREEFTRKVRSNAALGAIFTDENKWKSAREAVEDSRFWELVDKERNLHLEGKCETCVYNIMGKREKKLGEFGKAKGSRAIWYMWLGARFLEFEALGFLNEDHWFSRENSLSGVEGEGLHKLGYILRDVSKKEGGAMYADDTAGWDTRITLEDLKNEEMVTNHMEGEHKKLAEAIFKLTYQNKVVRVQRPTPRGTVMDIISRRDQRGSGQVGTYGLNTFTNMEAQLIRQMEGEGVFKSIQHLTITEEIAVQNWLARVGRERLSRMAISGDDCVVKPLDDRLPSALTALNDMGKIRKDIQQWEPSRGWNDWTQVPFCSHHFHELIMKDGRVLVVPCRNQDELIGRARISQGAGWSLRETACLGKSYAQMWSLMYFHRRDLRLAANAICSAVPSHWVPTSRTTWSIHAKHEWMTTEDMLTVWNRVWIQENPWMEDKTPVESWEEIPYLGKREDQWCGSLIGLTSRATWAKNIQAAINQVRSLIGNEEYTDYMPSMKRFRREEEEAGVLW

Structure (SMILES) | inhibition
COc1ccc(O)c(C(=O)c2cc(SCC(=O)O)c3nc4sc5c(c4c(=O)n3c2)CCCC5)c1 | 69.1% (inactive)
O=C(O)CSc1cc(C(=O)c2ccccc2O)cn2c(=O)c3c(-c4ccccc4)csc3nc12 | 36.4% (inactive)
CCc1cc(C(=O)N(Cc2ccccc2)c2c(N)n(CCOC)c(=O)[nH]c2=O)sc1C | -5.81% (inactive)
CC(/C=C1\SC(=S)N(NC(=O)c2ccc(O)cc2)C1=O)=C\c1ccccc1 | 2.55% (inactive)
CC(/C=C1\SC(=S)N(NC(=O)c2ccccc2C)C1=O)=C\c1ccccc1 | 2.21% (inactive)
CC(/C=C1\SC(=S)N(NC(=O)c2ccc(C)cc2)C1=O)=C\c1ccccc1 | -6.45% (inactive)
CC(/C=C1\SC(=S)N(NC(=O)c2cccc(O)c2)C1=O)=C\c1ccccc1 | -2.56% (inactive)
COc1ccc([C@H]2/C=C\CN(S(=O)(=O)c3ccc(C)cc3)[C@@H](C)C(=O)N2Cc2ccc(F)cc2)cc1 | -6.14% (inactive)
CC1CCCCN1CCCNC(=O)CN1C(=O)CSc2ccc(S(=O)(=O)N3CCOCC3)cc21 (centres undefined) | 0.89% (inactive)
Cc1ccnc(SCC(=O)N2CCC(C(N)=O)CC2)n1 | 5.18% (inactive)
O=C1CSCC(=O)N1Cc1ccc(Cl)c(Cl)c1 | 1.96% (inactive)
CCC(Oc1ccccc1)C(=O)NCCOC (centres undefined) | -3.68% (inactive)
CCOC(=O)c1c(/N=C/c2cc(OC)cc([N+](=O)[O-])c2O)sc(C)c1C | -0.36% (inactive)
CCOC(=O)c1c(/N=C/c2cccc([N+](=O)[O-])c2O)sc2c1CCC2 | 25.2% (inactive)
O=C(CCC(=O)c1ccc(F)cc1)Nc1cc(Cl)cc(Cl)c1 | -2.06% (inactive)
CCOC(=O)c1ccc(CC(=O)c2ccc(O)cc2O)o1 | -4.07% (inactive)
CCCc1cc(C(=O)Cc2ccc(C(=O)OCC)o2)c(O)cc1O | -23.9% (inactive)
O=C(O)c1ccc(N/N=C/c2cn(Cc3ccc(F)cc3)c3ccccc23)cc1 | 9.41% (inactive)
Nc1ccc(C(=O)N/N=C/c2cn(Cc3ccccc3F)c3ccccc23)cc1 | -1.3% (inactive)
COc1ccc(OCC(O)CN2CCOCC2)cc1 (centres undefined) | 7.33% (inactive)
Cc1ccc[n+](-c2[nH]c(=O)sc2/C=N/N=C(\[O-])c2cccnc2)c1 | 7.25% (inactive)
Cc1ccc(NS(=O)(=O)c2ccc(NS(=O)(=O)c3cccs3)cc2)cc1 | -2.07% (inactive)
Cc1ccc(NS(=O)(=O)c2cccs2)nc1 | -0.32% (inactive)
O=C(C[n+]1ccn(CCCNP2(=O)C=C(c3ccccc3)OC(c3ccccc3)=C2)c1)c1cccs1 | 6.89% (inactive)
